Growth data for 40 molecules are collected here from PubChem BioAssay (NCI).

“And” between values parts separate entries of the source, which are not always exact repeats. Equal entries are not always repeated. This is part of a sample that, as a whole, favours compounds with a hit. Of some 83,000 tested, about 20% had one in any assay.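 The test compound was applied at a single concentration to cells in 96-well plates for 48 hours, and percent growth was recorded.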 The source made the active and inactive calls.

For the assay, the system named is NCI-H322M lung. Description: NCI-60 one-dose screen, 48 h (100 = growth as untreated, 0 = no growth, -100 = all killed). The conditions noted are these: 10 µM unless noted. Here is the method: Growth inhibition of the NCI-H322M human Non-Small Cell Lung tumor cell line is measured as a screen for anti-cancer activity. Cells are grown in 96 well plates and exposed to the test compound for 48 hours. Compounds are tested at a single concentration, which is 10^-5 M for most compounds. The reported endpoint is percent growth (GI% or GIPRCNT), where numbers from 0 - 100% represent growth inhibition, and numbers from -100% - 0 represent cell death. For example, a value of 40 represents 60% growth inhibition. A value of 0 means no net growth occurred over the course of the experiment. A value of -40 indicates 40% of cells at the beginning of the experiment died by the end of the experiment. A value of -100 means all cells are dead at the end of the experiment.
NCI-60 Human Tumor Cell Lines Screen was performed using the standard one-dose NCI protocol, which is described in more detail at https://dtp.cancer.gov/discovery_development/nci-60/default.htm.
Compounds with GIPRCNT values below 10 were considered active. Activity score was based on GIPRCNT using the following formula: […]
Score is 0 for GIPRCNT values of 100 or above, 50 for GIPRCNT values of 0, and 100 for GIPRCNT values of -100.
For the molecule `Nc1ccc(-c2ccc(N)c(Br)c2)cc1Br`, the growth is 77.3% (inactive). Regarding `CON1CCC[C@]2(C)[C@H]3CC[C@@H]4[C@H]5[C@@H](O)C(C)(C)CC[C@]5(CO)CC[C@@]4(C)[C@]3(C)CC[C@H]2C1(C)C`, the growth was 109% (inactive).

Take `O=C(NCc1ccc(Cn2c(=O)sn(-c3ccc(Cl)cc3)c2=O)cc1)OCc1ccc2c(Cl)cc(Cl)c(O)c2n1`: the growth is 45.7% (inactive). The result for `COc1cc(/C=N/NC(=O)CCN2c3ccccc3Sc3ccccc32)cc(OC)c1OC` reads 83.2% (inactive); that for `COc1cc(/C=C2/C=C(c3ccc(C(C)(C)C)cc3)N(CCc3ccc(S(N)(=O)=O)cc3)C2=O)cc(OC)c1OC`, 81.2% (inactive).

For `O=C(CC1(O)C(=O)Nc2ccc(Br)cc21)c1ccc(Cl)cc1` (stereo not given), the growth is 105% (inactive). Take `Cn1ccnc1CN1CCSC(C(=O)Nc2ccccc2)C1` (stereo not given): the growth was 88.7% (inactive). The result for `C/C=C(/C)C(=O)O[C@@H]1CC(C)(C)CC2C34OC(=O)[C@@]21CC[C@@]3(C)[C@]1(C)CCC2C(C)(C)C(=O)CC[C@]2(C)C1C[C@@H]4Cl` (stereo not given in full) reads 98.2% (inactive); that for `CC(=O)/C=C/c1ccc(OCc2ccc(C(C)(C)C)cc2)cc1`, 19.4% [100 µM] (inactive); that for `OCCN1CCN(CC/C=C2\c3ccccc3Sc3ccc(Cl)cc32)CC1`, 83.1% (inactive). The figure for `O=Nc1c(O)ccc2ccccc12` is 97.1% (inactive).

Turning to `c1ccc(Cc2cccc[n+]2C(c2ccccc2)c2ccccc2)cc1`, the growth is 77.9% (inactive). The result for `C=C(CNCCc1ccc(O)cc1)[C@@H]1CC[C@]2(CO)CC[C@]3(C)[C@H](CC[C@@H]4[C@@]5(C)CCC(NCCc6ccc(O)cc6)C(C)(C)[C@@H]5CC[C@]43C)[C@@H]12` (stereo not given in full) reads -90.6% (active). The result for `COc1ccccc1/C=C1\COc2ccc(O)cc2C1=O` reads 104% (inactive); that for `Cn1cc(C2=C(c3cccc4ccccc34)C(=O)NC2=O)c2cc(Br)ccc21`, 100% (inactive). For the molecule `CC1=CC=C(NC(=O)/C=C/c2ccccc2)CC1Nc1nccc(-c2cccnc2)n1` (stereo not given), the growth was 67.2% (inactive). Consider `S=c1nc(CS)[nH]c2ccccc12`, for which the growth is 95.6% (inactive). In the case of `CCCCCCCCCCCCCCCC[N+](C)(C)CCN(Cc1ccc(OC)cc1)c1ncccn1`, the growth is -81.8% (active) and 74.2% (inactive). `CN(C)CCN1C(=O)c2c(c3c4ccccc4n4c3c3c2c2ccccc2n3C2CC(O)C(O)C4(C)O2)C1=O` (stereo not given): the growth was 34.8% (inactive). The figure for `CC(=O)/C=C/c1ccc(OCc2ccc(Cl)cc2)cc1` is 52.5% [100 µM] (inactive). The result for `COC1=CC(=O)C(OC)=C(O)C1=O` reads 93.8% (inactive); that for `O=C1/C(=C/c2ccccc2)CN(C(=O)C(Cl)Cl)C/C1=C\c1ccccc1`, 37.4% (inactive).

`CCN1C(=S)N(CC)C2C1NC(=S)N2/N=C/C=C/c1ccccc1` (stereo not given): the growth is 51.1% (inactive). The figure for `CC(=O)/C=C/c1ccc(N(CCO)Cc2ccc(C(C)(C)C)cc2)cc1` is -98.7% [100 µM] (active); for `CC[C@@H]1NC(=O)[C@H]([C@H](O)[C@H](C)C/C=C/c2ccc(CN3C(=O)C(C)=C(C)C3=O)cc2)N(C)C(=O)[C@H](C(C)C)N(C)C(=O)[C@H](CC(C)C)N(C)C(=O)[C@H](CC(C)C)N(C)C(=O)[C@@H](C)NC(=O)[C@H](C)NC(=O)[C@H](CC(C)C)N(C)C(=O)[C@H](C(C)C)NC(=O)[C@H](CC(C)C)N(C)C(=O)CN(C)C1=O` it is 65.7% (inactive); for `CN(Cc1ccccc1)c1nc(Cl)c(C2CC(c3ccc(F)cc3)=NN2C=O)s1` (stereo not given) it is 93.1% (inactive). The result for `CN1CCN(Cc2ccc(NC(=O)c3cccc(C#Cc4c(N)ncc5ccc(F)cc45)c3)cc2C(F)(F)F)CC1` reads 3.59% (active); that for `Cc1ccc(C(=O)c2ccc(CC(=O)N=Nc3c(O)[nH]c4ccc(OC(F)(F)F)cc34)n2C)cc1`, 96.7% (inactive); that for `COc1c(F)cc(-n2c(C(=O)N3CC(F)C3)cc3cccnc32)cc1F`, 95.1% (inactive). The result for `Cc1cc2nc(C(Cl)Cl)nc(-c3ccc(Cl)cc3)n2n1` reads -32.5% (active); that for `CCN1CCN(C(=O)[C@]23CC[C@@H](C)[C@H](C)[C@@H]2C2=CC[C@@H]4[C@@]5(C)CCC(=O)C(C)(C)[C@@H]5CC[C@@]4(C)[C@]2(C)CC3)CC1`, 10.2% (inactive). Regarding `Cc1c(C(=O)OCCCCOC(=O)c2c(C)n(C)c3scc[n+]23)[n+]2ccsc2n1C`, the growth is 112% (inactive). The figure for `CC(=O)c1c(C)nc(SCC(=O)Nc2ccc(Cl)cc2)n1-c1ccc(Cl)cc1` is 94.9% (inactive); for `COc1cc2ncnc(Nc3ccc(F)c(Cl)c3)c2cc1OCC(=O)N1CCCCC1` it is 29% (inactive); for `O=C(NNc1ccccc1)c1ccccc1` it is 66.8% (inactive).

Take `CC(=O)OC[C@]12CCC(C)(C)C=C1[C@H]1CC[C@@H]3[C@@]4(C)CCCNC(C)(C)[C@@H]4CC[C@@]3(C)[C@]1(C)CC2`: the growth was 98.9% (inactive). Regarding `Cc1ccc(-c2nc(SCC(=O)c3ccc(C#N)cc3)[nH]c(=O)c2C#N)cc1`, the growth was 106% (inactive).

Take `O=S(=O)(Nc1ccc(F)cc1)c1ccc(-c2cnc(C3CC3)o2)cc1`: the growth is 52.8% (inactive).

For `Fc1ccc(NC(c2ccc(F)cc2)C2CCN(CCCCc3ccccc3)CC2)cc1` (stereo not given), the growth is 60.9% (inactive). The result for `O=C(N=Nc1c(O)[nH]c2ccccc12)Nc1ccccc1Cl` reads 73.5% (inactive).
